Results: article PMC7862700, “An all-to-all approach to the identification of sequence-specific readers for epigenetic DNA modifications on cytosine”

How the values were obtained:
Assay in all cases: DAPPL (digital affinity profiling via proximity ligation, sequencing); 10 mM Tris-HCl pH 7.5, 50 mM NaCl, 1 mM DTT, 4% glycerol, room temperature, 30 min; GST-TFs on glutathione beads, 16-mer random dsDNA library, 0.1% formaldehyde crosslink after washing; high values mean tight binding
Settings in all cases: protein: recombinant; tags: N-terminal GST; dsDNA, one strand shown
ERF = target: T1, ERF (Homo sapiens, UniProt P50548 1-548)
T1 sequence: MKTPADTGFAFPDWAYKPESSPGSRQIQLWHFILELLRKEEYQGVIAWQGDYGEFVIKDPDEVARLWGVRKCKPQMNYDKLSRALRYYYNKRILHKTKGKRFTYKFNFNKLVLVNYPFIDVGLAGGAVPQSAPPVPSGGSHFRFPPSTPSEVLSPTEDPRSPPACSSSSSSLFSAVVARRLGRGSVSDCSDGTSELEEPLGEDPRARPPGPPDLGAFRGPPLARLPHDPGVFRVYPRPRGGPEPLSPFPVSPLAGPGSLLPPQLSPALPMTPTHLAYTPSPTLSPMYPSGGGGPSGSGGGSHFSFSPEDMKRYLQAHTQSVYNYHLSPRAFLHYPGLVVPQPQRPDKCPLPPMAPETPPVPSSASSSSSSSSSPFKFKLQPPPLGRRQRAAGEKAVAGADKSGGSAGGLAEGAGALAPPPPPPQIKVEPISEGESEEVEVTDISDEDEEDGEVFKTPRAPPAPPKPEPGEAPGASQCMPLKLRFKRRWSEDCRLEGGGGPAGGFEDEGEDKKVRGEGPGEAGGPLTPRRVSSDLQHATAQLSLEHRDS
Method in brief: (§1)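 Binding signal is given per hexamer as its read frequency for a factor divided by its frequency in the tag-only sample. GST-fused human transcription factors were expressed in yeast, captured on glutathione beads, barcoded with DNA and pooled with that sample, then incubated with 200 nmole of a 16-mer random double-stranded DNA library in Tris/NaCl/DTT/glycerol buffer for 30 min at room temperature. The pools were then washed, crosslinked, proximity-ligated, amplified by PCR and sequenced on an Illumina NextSeq500.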

ETV3L = target: T2, ETV3L (Homo sapiens, UniProt Q6ZN32 1-361)
T2 sequence: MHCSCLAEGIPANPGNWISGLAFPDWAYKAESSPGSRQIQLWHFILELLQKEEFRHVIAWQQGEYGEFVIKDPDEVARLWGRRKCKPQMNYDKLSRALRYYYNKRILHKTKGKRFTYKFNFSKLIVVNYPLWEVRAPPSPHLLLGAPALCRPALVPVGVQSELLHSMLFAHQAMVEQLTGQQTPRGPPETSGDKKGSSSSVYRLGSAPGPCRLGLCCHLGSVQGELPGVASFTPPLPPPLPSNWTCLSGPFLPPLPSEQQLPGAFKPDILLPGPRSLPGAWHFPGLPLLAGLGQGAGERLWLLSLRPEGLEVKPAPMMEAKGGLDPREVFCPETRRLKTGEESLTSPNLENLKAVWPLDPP
Method in brief: as §1

ETS2 = target: T3, ETS2 (Homo sapiens, UniProt P15036 1-469)
T3 sequence: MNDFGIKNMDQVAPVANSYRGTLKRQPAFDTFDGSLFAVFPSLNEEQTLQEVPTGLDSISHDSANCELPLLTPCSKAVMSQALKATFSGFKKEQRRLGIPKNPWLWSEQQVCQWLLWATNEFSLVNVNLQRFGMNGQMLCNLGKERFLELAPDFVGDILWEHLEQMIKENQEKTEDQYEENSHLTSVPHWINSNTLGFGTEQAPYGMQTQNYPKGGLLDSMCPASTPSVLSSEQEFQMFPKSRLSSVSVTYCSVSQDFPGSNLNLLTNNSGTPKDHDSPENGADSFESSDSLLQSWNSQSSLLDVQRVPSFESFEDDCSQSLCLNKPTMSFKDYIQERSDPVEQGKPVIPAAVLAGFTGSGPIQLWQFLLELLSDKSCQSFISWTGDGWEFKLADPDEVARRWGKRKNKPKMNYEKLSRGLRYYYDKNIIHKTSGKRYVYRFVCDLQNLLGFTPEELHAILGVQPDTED
Method in brief: as §1

SPDEF = target: T4, SPDEF (Homo sapiens, UniProt O95238 1-335)
T4 sequence: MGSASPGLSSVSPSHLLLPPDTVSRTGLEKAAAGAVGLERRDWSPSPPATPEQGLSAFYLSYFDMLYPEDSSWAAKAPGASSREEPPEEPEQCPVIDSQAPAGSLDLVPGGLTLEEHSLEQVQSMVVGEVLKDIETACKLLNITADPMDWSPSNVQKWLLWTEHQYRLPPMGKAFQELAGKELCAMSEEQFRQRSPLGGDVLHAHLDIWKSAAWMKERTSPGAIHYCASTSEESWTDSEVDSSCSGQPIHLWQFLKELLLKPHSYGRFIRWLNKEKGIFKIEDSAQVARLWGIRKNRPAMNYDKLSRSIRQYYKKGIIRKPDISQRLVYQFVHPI
Method in brief: as §1

ETV7 = target: T5, ETV7 (Homo sapiens, UniProt Q9Y603 1-341)
T5 sequence: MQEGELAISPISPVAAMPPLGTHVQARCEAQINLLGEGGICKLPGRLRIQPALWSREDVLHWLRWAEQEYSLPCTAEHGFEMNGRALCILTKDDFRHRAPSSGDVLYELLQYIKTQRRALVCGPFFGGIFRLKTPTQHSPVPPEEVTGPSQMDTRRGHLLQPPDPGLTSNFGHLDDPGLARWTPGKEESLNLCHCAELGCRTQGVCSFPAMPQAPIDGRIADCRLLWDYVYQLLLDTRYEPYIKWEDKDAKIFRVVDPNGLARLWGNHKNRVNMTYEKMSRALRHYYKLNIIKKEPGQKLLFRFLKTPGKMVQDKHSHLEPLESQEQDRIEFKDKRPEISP
Method in brief: as §1

ELF5 = target: T6, ELF5 (Homo sapiens, UniProt Q9UKW6-2 1-255)
T6 sequence: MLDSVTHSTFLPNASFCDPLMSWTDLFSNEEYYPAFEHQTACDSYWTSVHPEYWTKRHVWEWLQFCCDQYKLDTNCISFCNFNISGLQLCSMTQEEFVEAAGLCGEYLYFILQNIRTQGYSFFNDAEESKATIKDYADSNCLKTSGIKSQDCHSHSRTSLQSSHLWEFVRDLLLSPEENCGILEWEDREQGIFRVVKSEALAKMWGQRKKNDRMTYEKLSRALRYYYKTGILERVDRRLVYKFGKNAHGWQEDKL
Method in brief: as §1

ETV3 = target: T7, ETV3 (Homo sapiens, UniProt P41162-2 1-143)
T7 sequence: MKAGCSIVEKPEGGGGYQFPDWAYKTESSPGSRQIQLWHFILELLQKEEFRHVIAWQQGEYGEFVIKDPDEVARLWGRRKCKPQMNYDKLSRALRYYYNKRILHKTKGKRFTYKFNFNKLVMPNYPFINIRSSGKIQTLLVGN
Method in brief: as §1

ETV6 = ETV6 (Homo sapiens, UniProt P41212 1-452)
Chain of ETV6 (P41212 whole entry): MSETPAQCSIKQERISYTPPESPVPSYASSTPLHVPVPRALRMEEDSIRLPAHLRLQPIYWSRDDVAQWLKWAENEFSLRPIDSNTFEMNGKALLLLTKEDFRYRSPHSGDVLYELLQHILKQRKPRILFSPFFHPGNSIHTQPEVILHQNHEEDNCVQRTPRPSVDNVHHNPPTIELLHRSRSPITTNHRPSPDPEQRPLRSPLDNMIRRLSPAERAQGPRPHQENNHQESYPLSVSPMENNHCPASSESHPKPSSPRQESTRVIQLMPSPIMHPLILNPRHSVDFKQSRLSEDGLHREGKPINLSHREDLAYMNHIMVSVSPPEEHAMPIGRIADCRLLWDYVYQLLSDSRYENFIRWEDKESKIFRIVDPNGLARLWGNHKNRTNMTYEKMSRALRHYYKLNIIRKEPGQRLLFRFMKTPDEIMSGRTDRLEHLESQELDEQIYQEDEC
Method in brief: as §1

Sequence	binding signal (ERF)	binding signal (ETV3L)	binding signal (ETS2)	binding signal (SPDEF)	binding signal (ETV7)	binding signal (ELF5)	binding signal (ETV3)	binding signal (ETV6)
CTTCCT	2.9 fold enrichment (6-mer frequency, TF over GST control)	3.08 fold enrichment (6-mer frequency, TF over GST control)	3.37 fold enrichment (6-mer frequency, TF over GST control)	2.74 fold enrichment (6-mer frequency, TF over GST control)	2.76 fold enrichment (6-mer frequency, TF over GST control)	5.89 fold enrichment (6-mer frequency, TF over GST control)	3.61 fold enrichment (6-mer frequency, TF over GST control)	3.81 fold enrichment (6-mer frequency, TF over GST control)
CTTAAC	1.3 fold enrichment (6-mer frequency, TF over GST control)	1.22 fold enrichment (6-mer frequency, TF over GST control)	1.3 fold enrichment (6-mer frequency, TF over GST control)	1.36 fold enrichment (6-mer frequency, TF over GST control)	1.29 fold enrichment (6-mer frequency, TF over GST control)	1.31 fold enrichment (6-mer frequency, TF over GST control)	1.3 fold enrichment (6-mer frequency, TF over GST control)	1.29 fold enrichment (6-mer frequency, TF over GST control)
TTATGG	1.31 fold enrichment (6-mer frequency, TF over GST control)	1.32 fold enrichment (6-mer frequency, TF over GST control)	1.26 fold enrichment (6-mer frequency, TF over GST control)	1.26 fold enrichment (6-mer frequency, TF over GST control)	1.36 fold enrichment (6-mer frequency, TF over GST control)	1.28 fold enrichment (6-mer frequency, TF over GST control)	1.44 fold enrichment (6-mer frequency, TF over GST control)	1.35 fold enrichment (6-mer frequency, TF over GST control)
CCCCTC	1.43 fold enrichment (6-mer frequency, TF over GST control)	1.4 fold enrichment (6-mer frequency, TF over GST control)	1.33 fold enrichment (6-mer frequency, TF over GST control)	1.33 fold enrichment (6-mer frequency, TF over GST control)	1.24 fold enrichment (6-mer frequency, TF over GST control)	1.24 fold enrichment (6-mer frequency, TF over GST control)	1.28 fold enrichment (6-mer frequency, TF over GST control)	1.28 fold enrichment (6-mer frequency, TF over GST control)
ACTCTT	1.31 fold enrichment (6-mer frequency, TF over GST control)	1.27 fold enrichment (6-mer frequency, TF over GST control)	1.15 fold enrichment (6-mer frequency, TF over GST control)	1.18 fold enrichment (6-mer frequency, TF over GST control)	1.29 fold enrichment (6-mer frequency, TF over GST control)	1.34 fold enrichment (6-mer frequency, TF over GST control)	1.25 fold enrichment (6-mer frequency, TF over GST control)	1.25 fold enrichment (6-mer frequency, TF over GST control)
AACACA	1.39 fold enrichment (6-mer frequency, TF over GST control)	1.34 fold enrichment (6-mer frequency, TF over GST control)	1.38 fold enrichment (6-mer frequency, TF over GST control)	1.41 fold enrichment (6-mer frequency, TF over GST control)	1.46 fold enrichment (6-mer frequency, TF over GST control)	1.36 fold enrichment (6-mer frequency, TF over GST control)	1.35 fold enrichment (6-mer frequency, TF over GST control)	1.29 fold enrichment (6-mer frequency, TF over GST control)
CCCGCT	1.37 fold enrichment (6-mer frequency, TF over GST control)	1.47 fold enrichment (6-mer frequency, TF over GST control)	1.22 fold enrichment (6-mer frequency, TF over GST control)	1.32 fold enrichment (6-mer frequency, TF over GST control)	1.36 fold enrichment (6-mer frequency, TF over GST control)	1.39 fold enrichment (6-mer frequency, TF over GST control)	1.36 fold enrichment (6-mer frequency, TF over GST control)	1.38 fold enrichment (6-mer frequency, TF over GST control)
AAGATT	1.1 fold enrichment (6-mer frequency, TF over GST control)	1.18 fold enrichment (6-mer frequency, TF over GST control)	1.18 fold enrichment (6-mer frequency, TF over GST control)	1.16 fold enrichment (6-mer frequency, TF over GST control)	1.16 fold enrichment (6-mer frequency, TF over GST control)	1.14 fold enrichment (6-mer frequency, TF over GST control)	1.14 fold enrichment (6-mer frequency, TF over GST control)	1.19 fold enrichment (6-mer frequency, TF over GST control)
ACCTCT	1.52 fold enrichment (6-mer frequency, TF over GST control)	1.32 fold enrichment (6-mer frequency, TF over GST control)	1.23 fold enrichment (6-mer frequency, TF over GST control)	1.4 fold enrichment (6-mer frequency, TF over GST control)	1.48 fold enrichment (6-mer frequency, TF over GST control)	1.34 fold enrichment (6-mer frequency, TF over GST control)	1.4 fold enrichment (6-mer frequency, TF over GST control)	1.39 fold enrichment (6-mer frequency, TF over GST control)
TGTTAT	1.47 fold enrichment (6-mer frequency, TF over GST control)	1.49 fold enrichment (6-mer frequency, TF over GST control)	1.34 fold enrichment (6-mer frequency, TF over GST control)	1.41 fold enrichment (6-mer frequency, TF over GST control)	1.24 fold enrichment (6-mer frequency, TF over GST control)	1.36 fold enrichment (6-mer frequency, TF over GST control)	1.32 fold enrichment (6-mer frequency, TF over GST control)	1.39 fold enrichment (6-mer frequency, TF over GST control)
CCCGAC	1.29 fold enrichment (6-mer frequency, TF over GST control)	1.41 fold enrichment (6-mer frequency, TF over GST control)	1.27 fold enrichment (6-mer frequency, TF over GST control)	1.44 fold enrichment (6-mer frequency, TF over GST control)	1.37 fold enrichment (6-mer frequency, TF over GST control)	1.38 fold enrichment (6-mer frequency, TF over GST control)	1.25 fold enrichment (6-mer frequency, TF over GST control)	1.42 fold enrichment (6-mer frequency, TF over GST control)
CGATTT	1.09 fold enrichment (6-mer frequency, TF over GST control)	1.17 fold enrichment (6-mer frequency, TF over GST control)	1.26 fold enrichment (6-mer frequency, TF over GST control)	1.07 fold enrichment (6-mer frequency, TF over GST control)	1.13 fold enrichment (6-mer frequency, TF over GST control)	1.13 fold enrichment (6-mer frequency, TF over GST control)	1.18 fold enrichment (6-mer frequency, TF over GST control)	1.22 fold enrichment (6-mer frequency, TF over GST control)
CGTTTT	1.15 fold enrichment (6-mer frequency, TF over GST control)	1.29 fold enrichment (6-mer frequency, TF over GST control)	1.16 fold enrichment (6-mer frequency, TF over GST control)	1.14 fold enrichment (6-mer frequency, TF over GST control)	1.25 fold enrichment (6-mer frequency, TF over GST control)	1.14 fold enrichment (6-mer frequency, TF over GST control)	1.21 fold enrichment (6-mer frequency, TF over GST control)	1.24 fold enrichment (6-mer frequency, TF over GST control)
TTTGAC	1.49 fold enrichment (6-mer frequency, TF over GST control)	1.35 fold enrichment (6-mer frequency, TF over GST control)	1.33 fold enrichment (6-mer frequency, TF over GST control)	1.48 fold enrichment (6-mer frequency, TF over GST control)	1.58 fold enrichment (6-mer frequency, TF over GST control)	1.34 fold enrichment (6-mer frequency, TF over GST control)	1.38 fold enrichment (6-mer frequency, TF over GST control)	1.4 fold enrichment (6-mer frequency, TF over GST control)
TTACCT	1.22 fold enrichment (6-mer frequency, TF over GST control)	1.22 fold enrichment (6-mer frequency, TF over GST control)	1.32 fold enrichment (6-mer frequency, TF over GST control)	1.18 fold enrichment (6-mer frequency, TF over GST control)	1.36 fold enrichment (6-mer frequency, TF over GST control)	1.28 fold enrichment (6-mer frequency, TF over GST control)	1.17 fold enrichment (6-mer frequency, TF over GST control)	1.23 fold enrichment (6-mer frequency, TF over GST control)
